Source: paper PMC12431657, “Discovery and mechanistic insights of dibenzoylmethane as a broad spectrum inhibitor of coronavirus” (PLOS Pathogens, 2025)
Counter-ions that a name gives are not always drawn. Like-named read-outs stand apart in the source and are kept apart here. The whole screen tested about 3,300 compounds, of which about 95 (3%) showed an effect of 50% or more. This excerpt belongs to a sample that is enriched for strong results.

System: HCoV-229E
Design: species or system Huh-7; HTS, protection from HCoV-229E induced cell death, luminescent cell viability (CellCounting-Lite 2.0), inhibition rate
Settings: 24 h post infection, 1 h compound pre-incubation, 10 µM, inhibitor

| SMILES | 229E Inhibition rate (229E Inhibition rate, 24 h) | 229E Inhibition rate |
| --- | --- | --- |
| CC1(C)CCC2(CO)C(=C3C=CC4C5(C)CCC(OC6OC(COC7OC(CO)C(O)C(O)C7O)C(OC7OC(CO)C(O)C(O)C7O)C(O)C6O)CC5C(C)(CO)CC4(C)C3(C)CC2O)C1 (stereo not shown) [Clinodiside A] |  | 8.8% |
| CC[C@@]1([C@H]2O[C@H]([C@H]3O[C@@](O)(CO)[C@H](C)C[C@@H]3C)C[C@H]2C)CC[C@H]([C@@]2(C)CC[C@]3(C[C@H](O)[C@@H](C)[C@@H]([C@H](C)[C@H](OC)[C@@H](C)C(=O)O)O3)O2)O1 [Monensin sodium salt] |  | 24.5% |
| COc1cc(O)c2c(=O)cc(-c3ccc(OC)c(-c4c(O)cc(O)c5c(=O)cc(-c6ccc(O)cc6)oc45)c3)oc2c1 [Ginkgetin] |  | 64.4% |
| CC(C)C(O)C(=O)O (stereo not shown) [2-Hydroxy-3-methylbutanoic acid] |  | 20.4% |
| C=C(C)[C@H](CC=C(C)C)Cc1c(O)cc(OC)c2c1O[C@H](c1ccc(O)cc1O)CC2=O [Kurarinone] |  | 19.7% |
| C[C@H](CC[C@@H](O[C@@H]1O[C@H](CO[C@@H]2O[C@H](CO)[C@@H](O)[C@H](O)[C@H]2O)[C@@H](O)[C@H](O)[C@H]1O[C@@H]1O[C@H](CO)[C@@H](O)[C@H](O)[C@H]1O)C(C)(C)O)[C@H]1CC[C@@]2(C)[C@@H]3CC=C4[C@@H](CC[C@H](O[C@@H]5O[C@H](CO[C@@H]6O[C@H](CO)[C@@H](O)[C@H](O)[C@H]6O)[C@@H](O)[C@H](O)[C@H]5O)C4(C)C)[C@]3(C)C(=O)C[C@]12C [11-oxo-mogroside V] |  | 0% |
| c1cc2c(cc1[C@H]1OC[C@H]3[C@@H]1CO[C@@H]3c1ccc3c(c1)OCO3)OCO2 [Sesamin] |  | 15.4% |
| C[C@H]1O[C@@H](Oc2ccc(COC(=O)CC(O)(CC(=O)OCc3ccc(O[C@@H]4O[C@H](CO)[C@@H](O)[C@H](O)[C@H]4O)cc3)C(=O)Oc3ccc(O[C@H]4O[C@H](CO)[C@@H](O)[C@H](O)[C@H]4O)cc3)cc2)[C@H](O)[C@@H](O)[C@@H]1O (stereo partly drawn) [Parishin] |  | 9.7% |
| C=C1C(=O)O[C@@H]2/C=C(\C)[C@@H](OC(C)=O)C/C=C(\COC(C)=O)C[C@@H](OC(=O)/C(C)=C/CO)[C@@H]12 [Eupalinolide A] | 35.1% |  |
| COc1ccc(-c2cc(=O)c3c(O)cc(O)c(-c4cc(-c5cc(=O)c6c(O)cc(O)cc6o5)ccc4OC)c3o2)cc1 [Isoginkgetin] |  | 6.1% |
| C[C@H]1[C@H](C)CC[C@]2(C)CC[C@]3(C)C(=CC[C@@H]4[C@@]5(C)CC[C@@H](O)[C@](C)(C(=O)O)[C@@H]5CC[C@]43C)[C@H]12 [β-Boswellic acid] |  | 22.5% |
| CC(=O)OCc1ccccc1 [Benzyl acetate] |  | 50.3% |
| O=C(O)C(O)Cc1cc2ccccc2[nH]1 (stereo not drawn) [Indolelactic acid] |  | 16.7% |
| C=C1C[C@@]23CC[C@H]4[C@@](C)(CCC[C@@]4(C)C(=O)O)[C@@H]2CC[C@]1(O[C@@H]1O[C@H](CO)[C@@H](O)[C@H](O[C@@H]2O[C@H](CO)[C@@H](O)[C@H](O)[C@H]2O)[C@H]1O[C@@H]1O[C@H](CO)[C@@H](O)[C@H](O)[C@H]1O)C3 [Rebaudioside B] |  | 36.9% |
| C=C[C@](C)(O)CC[C@@H]1[C@@]2(C)CCCC(C)(C)[C@@H]2CC[C@@]1(C)O [Sclareol] |  | 19.3% |
| O=c1cc(-c2ccccc2)c2c(O)cc(O)cc2o1 [LC3-mHTT-IN-AN2] |  | 50.8% |
| C[C@@H](O)C(=O)O [D-(-)-Lactic acid (sodium)] |  | 8.1% |
| O=c1cc(-c2ccc(O)c(O)c2)oc2cc(O)cc(O)c12 [Luteolin] |  | 0% |
| CC(=O)OC/C1=C/C[C@H]2[C@@H](/C=C(\C)C(=O)[C@@]3(OC(C)=O)C[C@H](C)[C@H](OC(=O)c4ccccc4)[C@@H]3[C@H]1OC(C)=O)C2(C)C [Euphorbia factor L7b] |  | 41.1% |
| Nc1ccccc1S(=O)(=O)O [2-Aminobenzenesulfonic acid] |  | 0% |
| CCCCC[C@H](O)CC(=O)CCc1ccc(O)c(OC)c1 [[6]-Gingerol] |  | 52.8% |
| O=C(O)Cc1ccccc1O [2-Hydroxyphenylacetic acid] |  | 12.4% |
| NCc1ccccc1O [o-Hydroxybenzylamine] |  | 9.2% |
| O=c1c(O)c(-c2ccccc2)oc2cc(O)cc(O)c12 [Galangin] |  | 8% |
| CC1(C)Oc2cc3oc(-c4cc(O)cc(O[C@@H]5OC[C@@H](O)[C@H](O)[C@H]5O)c4)cc3cc2CC1O (stereo partly shown) [Mulberroside C] |  | 0% |
| C[C@]12CC[C@@H]3c4ccc(O)cc4CC[C@H]3[C@@H]1CC[C@H]2O [Alpha-Estradiol] |  | 18.2% |
| O=C(OCc1ccccc1)c1ccccc1O [Benzyl salicylate] |  | 24.5% |
| CC(=O)O[C@H]1[C@H]2[C@H]([C@@H]3[C@H]4OC(=O)[C@@](C)(O)[C@@]5(C)C(=O)C[C@@H](C)[C@@H]([C@@H]45)[C@@]3(C)[C@H]1OC(C)=O)[C@@H](OC(C)=O)C(=O)[C@H]1C[C@@H]3O[C@@H]3[C@H](OC(C)=O)[C@]21C [Taccalonolide C] |  | 10.3% |

| SMILES | 229E Inhibition rate (229E Inhibition rate, 24 h) | 229E Inhibition rate |
| --- | --- | --- |
| C=C1[C@@H](O)[C@]2(O)OC[C@]34[C@H]2[C@@]2(C)[C@H](O)C(=O)C=C(C)[C@@H]2C[C@H]3OC(=O)[C@H](O)[C@@]14O [Eurycomanone] |  | 53.4% |
| Nc1ncnc2c1ncn2[C@@H]1O[C@H](CO)C[C@H]1O [Cordycepin] |  | 15.3% |
| C=C1C(=O)[C@@]23[C@@H]4OC5O[C@@]2(O)[C@@H](O)[C@@H]2C(C)(C)CC[C@@H](O)[C@]52[C@@H]3CC[C@@H]14 [ponicidin] |  | 95.6% |
| Cc1ncc(C[n+]2csc(CCOP(=O)(O)O)c2C)c(N)n1 [Thiamine monophosphate (chloride) (dihydrate)] |  | 12.1% |
| C/C=C(\C)C(=O)OC1c2c(ccc3ccc(=O)oc23)OC(C)(C)C1OC(=O)/C(C)=C/C (stereo not drawn) [Praeruptorin B] |  | 53.9% |
| C/C=C(/C)C(=O)O[C@@H]1c2c(ccc3ccc(=O)oc23)OC(C)(C)[C@@H]1OC(C)=O [Pteryxin] |  | 4.8% |
| CC(C)C[C@H](NC(=O)CN)C(=O)O [Glycyl-L-leucine] |  | 13.8% |
| O=C1c2c(O)cc(O)cc2O[C@H](c2ccc(O)cc2)[C@H]1O [Dihydrokaempferol] |  | 9.9% |
| O=C(/C=C/c1ccc(O[C@@H]2O[C@H](CO)[C@@H](O)[C@H](O)[C@H]2O)cc1)c1ccc(O)cc1O [Isoliquiritin] |  | 27.7% |
| C[C@@H]1O[C@H]2O[C@H]3[C@@H](OC[C@H](O)[C@@H]3O)OC(=O)[C@]34CCC(C)(C)C[C@H]3C3=CC[C@@H]5[C@@]6(C)C[C@H](O)[C@H](O[C@@H]7O[C@H](CO)[C@@H](O)[C@H](O)[C@H]7O[C@@H]7OC[C@H](OC(=O)C[C@](C)(O)CC(=O)O[C@@H]1[C@@H](O[C@@H]1OC[C@@H](O)[C@H](O)[C@H]1O)[C@H]2O)[C@H](O)[C@H]7O)[C@@](C)(CO)[C@@H]6CC[C@@]5(C)[C@]3(C)C[C@H]4O [Tubeimoside II] |  | 0.9% |
| COc1cc(/C=C/C(=O)NCC(O)c2ccc(O)cc2)ccc1O (stereo not shown) [N-Feruloyloctopamine] |  | 7.9% |
| O=C(/C=C/c1ccc(O)cc1)c1ccc(O[C@@H]2O[C@H](CO)[C@@H](O)[C@H](O)[C@H]2O)cc1O [Neoisoliquiritin] |  | 24.9% |
| O=C(O)C1CSSC1 [Asparagusic acid] |  | 15.6% |
| COc1cc([C@@H]2OC[C@@H]3[C@H]2CO[C@H]3c2cc(OC)c(O)c(OC)c2)cc(OC)c1O [(-)-Syringaresinol] |  | 16.7% |
| O=c1ccc2ccc(O)cc2o1 [Umbelliferone] |  | 54.3% |
| O=c1cc(-c2ccccc2)c2cc(O)c(O)cc2o1 [Nordalbergin] |  | 17.6% |
| COc1ccc(CC(=O)O)cc1 [2-(4-Methoxyphenyl)acetic acid] |  | 0% |
| C=C1CC[C@H]2O[C@]2(C)CC[C@@H]2[C@@H]1CC2(C)C [Caryophyllene oxide] |  | 16.3% |
| C[C@H](O)C(=O)O [L-Lactic acid] |  | 58.1% |
| O=c1cc(-c2ccc(O)cc2)oc2cc(O)cc(O)c12 [Apigenin] |  | 55.5% |
| C/C=C1\C(=O)C[C@H]2[C@@H]3CCC4=CC(=O)CC[C@]4(C)[C@H]3CC[C@]12C [(Z)-Guggulsterone] | 6.7% |  |
| CC1=CC(=O)[C@@H]2C[C@H]1C2(C)C [Verbenone] |  | 0% |
| O=c1cc(-c2ccccc2)oc2cc(O)cc(O)c12 [Chrysin] |  | 0% |
| N[C@@H](Cc1ccc(O)c([N+](=O)[O-])c1)C(=O)O [3-Nitro-L-tyrosine] |  | 8% |
| CO[C@H]([C@H](C)[C@H]1O[C@@]2(CC[C@@](C)([C@H]3CC[C@@](C)([C@@H]4O[C@@H]([C@H]5O[C@@](O)(CO)[C@H](C)C[C@@H]5C)C[C@@H]4C)O3)O2)C[C@H](O)[C@H]1C)[C@H](C)C(=O)O [Monensin B] |  | 55.3% |
| CC/C=C/CC1C(=O)CCC1CC(=O)OC (stereo not shown) [Methyl 2-(3-oxo-2-(pent-2-en-1-yl)cyclopentyl)acetate] |  | 22% |
| O=C(O)CCCC(O)C(=O)O (stereo not drawn) [2-Hydroxyadipic acid] |  | 14.9% |
